From PubChem BioAssay (Tox21)
Where “and” joins values, the source holds several entries; their conditions need not be identical. Equal entries are not always repeated. Inconclusive results are not listed. A call without a number means that no potency is given here. Some structures have more than one record in an assay (separate samples or runs), and their calls can disagree. Calls of active or inactive are those of the source. Unless noted, calls follow the shape of the dose curve; as a rule, active = well fitted cell-killing curve with a large enough effect in the repeat runs; inconclusive = weak or mixed curves, or effect the other way; inactive = flat fitted curve, though single readings scatter.

Assay: qHTS assay to identify small molecule antagonists of the estrogen receptor alpha (ER-alpha) signaling pathway using the BG1 cell line (AID 743080; calls by dose curve; also: nearly all actives have a fitted effect of over 25% in size)
Conditions: BG1Luc4E2 ERE-luciferase antagonist mode, luminescence; activity change, negative = inhibition: at 70.3 µM (top of the series)
Summary of the method: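 Antagonist mode: compounds in DMSO were pinned onto BG1-Luc-4E2 cells alongside 17beta-estradiol agonist, incubated 21.5 h, and ERE-driven luciferase measured with ONE-Glo. Cytotoxicity was multiplexed using CellTiter-Fluor fluorescence.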
Potency is read from the fitted curve at half-maximal effect.

Row | SMILES | Potency
1 | Cc1cc(=O)oc2cc(O)ccc12 | inactive
2 | O=C1OC2(c3ccccc31)c1cc(Br)c(O)c(Br)c1Oc1c2cc(Br)c(O)c1Br | inactive
3 | CN1[C@@H]2CC(OC(=O)[C@H](CO)c3ccccc3)C[C@H]1[C@@H]1O[C@@H]12 (some centres not stated) | inactive
4 | CN1CCC[C@H]1c1cccnc1 | inactive
5 | CC(=O)CCC(=O)O | inactive
6 | Nc1ccc(O)c([N+](=O)[O-])c1 | inactive
7 | NC(=O)n1c(O)c(C(=O)c2cccs2)c2cc(Cl)ccc21 | 29.8 µM (active)
8 | C=C(C)C(=O)OCC(C)O (configuration not stated) | inactive
9 | CCN(Cc1c(F)cccc1Cl)c1c([N+](=O)[O-])cc(C(F)(F)F)cc1[N+](=O)[O-] | inactive
10 | NC(=O)c1cccnc1 | inactive
11 | O=S1(=O)OC(c2ccc(O)cc2)(c2ccc(O)cc2)c2ccccc21 | inactive
12 | CCc1nc(N)nc(N)c1-c1ccc(Cl)cc1 | 23.7 µM (active)
13 | CN(N=O)C(=O)N[C@@H]1[C@@H](O)[C@H](O)[C@@H](CO)O[C@@H]1O | inactive
14 | NC1CCCCC1 | inactive
15 | C=CCc1ccc(O)c(OC)c1 | inactive

Assay: qHTS assay to identify small molecule antagonists of the estrogen receptor alpha (ER-alpha) signaling pathway using the BG1 cell line - cell viability counter screen (AID 743081);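 also: compound given together with 17beta-estradiol as the ER stimulus; nearly all actives have a fitted effect of over 45% in size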
Conditions: BG1Luc4E2 viability, CellTiter-Fluor, 22 h; series mostly up to 70.3 µM

Row | SMILES | Potency
16 | COc1ccc2cc(S(=O)(=O)N[C@H](CC(=O)N[C@H](Cc3ccc(CN4[C@H](C)CCC[C@@H]4C)cc3)C(=O)N(C)C(C)C)c3ccc4c(c3)OCO4)ccc2c1 | 9.17 µM (active)
17 | Cc1cc(=O)oc2cc(O)ccc12 | inactive
18 | O=C1OC2(c3ccccc31)c1cc(Br)c(O)c(Br)c1Oc1c2cc(Br)c(O)c1Br | 11.9 µM (active) and 3.91 µM (active) and 8.88 µM (active)
19 | CN1[C@@H]2CC(OC(=O)[C@H](CO)c3ccccc3)C[C@H]1[C@@H]1O[C@@H]12 (some centres not stated) | inactive
20 | CN(C)CCOC(C)(c1ccccc1)c1ccccn1 (configuration not stated) | inactive
21 | CN1CCC[C@H]1c1cccnc1 | inactive
22 | CC(=O)C(=O)O | inactive
23 | CC(=O)CCC(=O)O | inactive
24 | Nc1ccc(O)c([N+](=O)[O-])c1 | 34 µM (active)
25 | O=C(O)CC(O)C(=O)O (configuration not stated) | inactive
26 | CC/C(=C(\c1ccccc1)c1ccc(OCCN(C)C)cc1)c1ccccc1 | inactive
27 | CC(C)c1c(C(=O)Nc2ccccc2)c(-c2ccccc2)c(-c2ccc(F)cc2)n1CC[C@@H](O)C[C@@H](O)CC(=O)O | inactive
28 | C=C(C)C(=O)OCC(C)O (configuration not stated) | inactive
29 | Cc1c(C(=O)O)c(O)cc2c1C(=O)c1c(O)c([C@@H]3O[C@H](CO)[C@@H](O)[C@H](O)[C@H]3O)c(O)c(O)c1C2=O | 18.8 µM (active) and 29.9 µM (active) and 27.3 µM (active)
30 | Cc1cc(C)nc(NS(=O)(=O)c2ccc(N)cc2)n1 | inactive
31 | CCCCC(CC)C(=O)O (configuration not stated) | inactive
32 | CCCCCCCCCCCC[N+](C)(C)Cc1ccccc1 | inactive and 74.5 µM (active)
33 | CCN(Cc1c(F)cccc1Cl)c1c([N+](=O)[O-])cc(C(F)(F)F)cc1[N+](=O)[O-] | inactive
34 | NC(=O)c1cccnc1 | inactive
35 | COc1ccc(OC(F)(F)F)cc1CN[C@H]1CCCN[C@H]1c1ccccc1 | inactive
36 | O=S1(=O)OC(c2ccc(O)cc2)(c2ccc(O)cc2)c2ccccc21 | 13.3 µM (active) and 27.3 µM (active) and 17.2 µM (active)
37 | CCc1nc(N)nc(N)c1-c1ccc(Cl)cc1 | inactive
38 | CN(N=O)C(=O)N[C@@H]1[C@@H](O)[C@H](O)[C@@H](CO)O[C@@H]1O | inactive
39 | NC1CCCCC1 | inactive
40 | NS(=O)(=O)O | inactive
41 | C=CCc1ccc(O)c(OC)c1 | inactive
42 | CC(C)NCC(O)c1ccc(O)c(O)c1 (configuration not stated) | inactive
